# RORgamma inh: blocks mouse ROR gamma transcriptional activity; P51450; Drosophila S2 Gal4-RORgamma UAS-luciferase reporter, 20 h; Potency, µM (series often up to 53.6 µM), without a hit: at the highest dose activity change, negative = inhibition, actives largely listed as inhibitors; actives 5.4% (n = 310,000); also: % is scaled to controls: 0 for no effect and ±100 for the full control effect; nearly all actives have a fitted effect of over 60% in size
# Target sequence (P51450 whole entry, looked up, the tested form may be a part): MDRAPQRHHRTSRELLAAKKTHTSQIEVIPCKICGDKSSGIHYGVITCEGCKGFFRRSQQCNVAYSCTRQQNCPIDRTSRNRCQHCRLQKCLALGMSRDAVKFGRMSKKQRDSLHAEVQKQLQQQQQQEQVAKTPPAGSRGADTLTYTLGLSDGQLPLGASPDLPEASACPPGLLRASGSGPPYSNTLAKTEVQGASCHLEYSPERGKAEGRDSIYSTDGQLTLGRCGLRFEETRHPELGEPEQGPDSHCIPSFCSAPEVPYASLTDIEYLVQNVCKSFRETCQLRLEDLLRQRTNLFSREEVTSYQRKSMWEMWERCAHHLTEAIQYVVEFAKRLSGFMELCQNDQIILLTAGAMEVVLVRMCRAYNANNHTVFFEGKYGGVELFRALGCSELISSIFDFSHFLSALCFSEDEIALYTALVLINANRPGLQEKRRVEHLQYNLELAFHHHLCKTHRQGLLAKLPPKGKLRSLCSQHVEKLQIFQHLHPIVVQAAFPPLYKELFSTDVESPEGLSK
#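 Stably transfected Drosophila Schneider cells are the test system, with ROR gamma fused to Gal4 and luciferase under UAS control; luminescence is read after 20 hr of 700 uM copper sulfate induction at ambient temperature.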
# KB-V1 cytotox: kills drug-selected multidrug resistant KB-V1 cells; KB-V1 MDR cells viability, CellTiter-Glo, 72 h; actives 3.4% (n = 400,000); Potency, µM (doses to about 46.1 µM), actives largely listed as cytotoxic; also: % is scaled to controls: 0 for no effect and ±100 for the full control effect; nearly all actives have a fitted effect of over 60% in size
#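 Cells of the MDR subline KB-V1 are plated, dosed with compound at multiple concentrations, and incubated 72 h at 37 degrees C; CellTiter-Glo is then added and luminescence read after 10 min.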
# SW480 rereplic: DNA re-replication induction in SW480 cells; Potency, µM (doses to about 46.1 µM), for inactives: at the highest dose re-replication activation, most hits filed as activators; actives 1.8% (n = 340,000); SW480 DNA re-replication, Hoechst DNA content imaging, 48 h; also: % of control where 0% means no effect; nearly all actives have a fitted effect of over 55% in size
#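 Image-based read-out: total Hoechst fluorescence of nuclei (405 nm excitation, 500-530 nm emission), with hits raising the fraction of high-intensity nuclei. SW480 colon cells incubated 48 hr with compounds at 37 C.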
# KB-3-1 tox: kills parental KB-3-1 adenocarcinoma cells. Potency, µM (doses to about 46.1 µM), hits mostly cytotoxic. AID 1347075. actives 1.4% (n = 400,000). KB-3-1 viability, CellTiter-Glo ATP luminescence, 72 h; also: % is scaled to controls: 0 for no effect and ±100 for the full control effect; nearly all actives have a fitted effect of over 60% in size
#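 Parental KB-3-1 viability, qHTS format: 72 h compound exposure, 37 °C; CellTiter-Glo; media-only wells and DMSO plates as controls; concentration-effect fits on corrected data.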
# MCF10A rereplic: DNA re-replication induction in MCF 10a cells; Potency, µM (top dose mostly 46.1 µM), inactives show top-dose activity, positive = re-replication, hits mostly activators; actives 2.9% (n = 350,000); MCF 10A DNA re-replication, Hoechst nuclear intensity, 48 h; also: % of control where 0% means no effect; nearly all actives have a fitted effect of over 50% in size
# Gal4-VP16 FLuc: inhibits Gal4-VP16 luciferase reporter, ROR gamma counter-screen | Drosophila S2 Gal4-VP16 UAS-luciferase, luminescence, 20 h | Potency, µM (doses to about 53.6 µM), for inactives: at the highest dose activity, negative = inhibition, hits mostly inhibitors | actives 3.5% (n = 310,000) | AID 2546;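 also: Gal4-VP16 expression switched on by copper sulfate through the metallothionein promoter; % is scaled to controls: 0 for no effect and ±100 for the full control effect; nearly all actives have a fitted effect of over 50% in size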
# * = called active by the depositor; i = inactive; ? = inconclusive; / = no result given; [ ] = remark or other dose. Sampled rows, rich in hits. Any-hit rate of the full collection: about 10%. Calls follow the shape of the dose curve; as a rule, active = well fitted curve in the direction sought with a large enough effect; inconclusive = small, poorly fitted or top-dose-only effect, or another doubt; inactive = no such curve, though single readings can be large; an effect the other way counts as inactive or inconclusive. Potency is read from the fitted curve at half-maximal effect.
SMILES,RORgamma inh,KB-V1 cytotox,SW480 rereplic,KB-3-1 tox,MCF10A rereplic,Gal4-VP16 FLuc
COc1ccccc1-c1nc(-c2ccccn2)no1,2.51µM*,?,-15.0%,?,0.2%,7.08µM*
Cc1csc(NC(=O)c2ccc(Cn3nc(C)c(Br)c3C)o2)n1,-12.5%,2.59µM*,-1.9%,?,?,?
Cc1ccc2nc(C(C)(C)C)c(Cc3cccc(F)c3)n2c1,/,i,/,i,/,/
CC(=O)c1ccc(NC(=O)Cn2ncc3c(C)n(Cc4ccc(F)cc4)c(C)c3c2=O)cc1,/,i,/,i,/,/
O=C(CSc1nc2c([nH]c3ccccc32)c(=O)n1-c1ccc(Cl)cc1)NC1CCCCC1,/,?,/,i,/,/
Cc1cc(C)cc(NC(=O)C(=O)NCC(c2cccnc2)N2CCc3ccccc3C2)c1 (stereo not drawn),/,?,/,i,/,/
Nc1ccccc1SCc1cn2ccccc2n1,?,i,-693.2%,i,?,?
Cn1nc(C(F)(F)F)c(C#N)c1N1CCN(c2ccccc2F)CC1,36.7%,i,-1.4%,?,?,-8.9%
COc1cc(NC(=O)CSc2c3c(nc4ccccc24)CCC3)cc(OC)c1OC,?,14.6µM*,45.6%,i,0.4%,23.6%
CC1(C)Cc2c(sc(NC(=O)COc3ccc(Cl)cc3)c2C#N)C(C)(C)N1,-0.8%,i,?,i,?,-9.4%
O=S(=O)(/C(=C\c1ccc(C(F)(F)F)cc1)c1nc2ccccc2[nH]1)c1ccccc1,/,?,2.31µM*,2.59µM*,?,/
CC(C)(C)c1ccc(S(=O)(=O)/C=C\C#N)cc1,0.631µM*,/,/,/,/,0.794µM*
O=C(NN=Cc1c(O)ccc2ccccc12)c1ccc2c(c1)OCO2,/,?,20.6µM*,?,11.6µM*,/
O=[N+]([O-])c1ccccc1OCCCn1cnc2ccccc21,-26.6%,7.31µM*,2.0%,i,1.7%,1.2%
Cc1cccn2c(=O)c3cc(S(=O)(=O)c4ccc(Br)cc4)c(=N)n(C4CCCC4)c3nc12,-10.8%,i,-24.7%,i,9.5%,-7.3%
c1cc2c3c(cccc3c1)C(N1CCOCC1)=N2,-15.5%,?,?,i,?,-4.6%
O=C(CCC(=O)N1CCOCC1)NCCc1ccc(Cl)cc1Cl,6.31µM*,/,0.0%,/,-0.6%,-11.7%
COc1cc(/C=C2\COC/C(=C\c3ccc(O)c(OC)c3)C2=O)ccc1O,?,i,7.31µM*,i,5.8µM*,?
S=C(NC1CC1)NC1CCCc2ccccc21 (stereo not drawn),2.24µM*,i,-15.5%,i,?,?
O=S(=O)(c1ccccc1)N(CC1CO1)c1ccccc1 (stereo not drawn),5.3%,i,1.1%,i,-2.6%,-9.6%
C/C(=N\NC(=O)c1cccc(C)c1O)c1ccc(NC(=O)Cc2ccccc2)cc1,11.2µM*,/,-16.6%,/,?,?
Cc1onc(-c2ccccc2Cl)c1C(=O)OCC(=O)Nc1ccc2c(c1)OCO2,?,i,15.2%,i,13.6%,-3.7%
CCOC(=O)C1(CCc2ccccc2)CCN(Cc2nccn2CC)CC1,7.08µM*,?,1.6%,i,19.7%,11.2µM*
COc1ccc(C(=O)NNC2=Nc3cccc4cccc2c34)cc1,0.562µM*,?,7.3%,i,?,?
COc1ccc(OC)c(-c2cc(C(=O)Nc3c(C)nn(Cc4ccccc4Cl)c3C)no2)c1,?,i,11.2%,?,15.0%,-6.1%
SMILES,RORgamma inh,KB-V1 cytotox,SW480 rereplic,KB-3-1 tox,MCF10A rereplic,Gal4-VP16 FLuc
CC(C)(C)c1ccc(C(=O)N/N=C/c2cccc(Cl)c2)cc1,?,23.1µM*,?,?,12.7%,-15.4%
O=C(NCc1ccco1)/C(=C/c1ccc(C(F)(F)F)cc1)c1nc2ccccc2[nH]1,-3.2%,i,20.6µM*,?,20.6µM*,-6.0%
CCOC(=O)c1ccc(-n2ccnc2)c(NC(=O)c2ccc(C(C)(C)C)cc2)c1,19.9%,i,13µM*,i,?,-19.7%
O=C(COc1ccccc1C(=O)Nc1cccc(F)c1)Nc1ccc(Br)cc1,/,i,/,?,/,/
OCCCNC(=S)Nc1ccc(Nc2ccccc2)cc1,6.0%,i,-12.1%,i,-3.2%,-12.5%
CCOC(=O)c1c(NC(=O)CN2CCCc3ccccc32)sc(C(C)=O)c1C,58.5%,4.11µM*,3.8%,i,-2.0%,-6.0%
Cc1ccc(C2C3=C(CC(C)(C)CC3=O)NC3=C2C(=O)c2ccccc23)cc1 (stereo not drawn),13.4%,i,-4.1%,?,3.5%,?
Cc1ccc(-c2cc(C(=O)Nc3cc(C)ccc3C)[nH]n2)c(O)c1,-10.6%,i,1.4%,i,-2.3%,3.9%
CC1CC(C)CN(C(=O)CSc2ncnc3sccc23)C1 (stereo not drawn),/,20.6µM*,-4.8%,i,11.7%,/
COc1cnc(-c2ccccn2)nc1N(C)C,17.8µM*,20.6µM*,18.4µM*,?,13.4%,?
Cc1onc(-c2ccccc2Cl)c1C(=O)N(C)C1CCCCC1,-14.3%,i,0.0%,?,2.6%,2.51µM*
COc1cccc(/C=C2/Sc3ccc(C(=O)NCCN4CCCC4)cc3NC2=O)c1,-36.3%,i,-3.6%,i,-5.8%,?
Oc1ccccc1-c1cc(-c2ccccc2)no1,-37.3%,i,5.2%,i,0.4%,-7.1%
CN(CC(=O)Nc1ccc(S(=O)(=O)N2CCCC2)cc1)Cc1cccc(Cl)c1Cl,-10.1%,18.4µM*,/,?,?,-10.1%
CCc1nc(-c2ccc(C)c(S(=O)(=O)N3CCN(c4ccc(C(C)=O)cc4)CC3)c2)no1,/,i,/,i,/,/
CN(C)CCCN(Cc1ccccc1)C(=S)NCc1ccccc1,8.2%,i,-52.3%,i,-1.0%,3.4%
c1ccc(-c2cn(-c3ccccc3)c3[n+]2CCS3)cc1,28.1%,?,5.8%,?,3.3%,-14.7%
C[C@@H](NC(=O)c1nc[nH]c1C(=O)OCc1ccccc1)c1ccccc1,/,i,-10.9%,i,4.7%,/
O=C(/C=C/c1ccc([N+](=O)[O-])cc1)OCC(=O)N1CCOCC1,/,/,0.8%,/,18.4µM*,/

# Compound activity: PubChem, National Center for Advancing Translational Sciences (NCATS)
